# Results filed as inconclusive are left out. Calls of active or inactive are those of the source. The calls were made as follows, unless noted: active = hit-call score of the fitted dose curve at least 0.9, where 1 is the maximum; inconclusive = response in the unintended direction; inactive = score below 0.9.
# Experiments:
# [1] = read-out: glucuronosyltransferase (UGT1A1), UGT1A1 (gene 54658); experiment: CLD_UGT1A1_24hr: CellzDirect (CLD) Gene Expression Assay for glucuronosyltransferase (UGT1A1) at 24 hours (AID 2283696)
# Outline: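 UGT1A1 transcript induction was measured by quantitative nuclease protection assay (chemiluminescence) in human hepatocyte cultures 24 h after daily fresh dosing, with 0.2% DMSO as vehicle and baseline.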
# [2] = read-out: Cytochrome P450 3A4 (Homo sapiens) (UniProt P08684); experiment: CLD_CYP3A4_48hr: CellzDirect (CLD) Gene Expression Assay for xenobiotic metabolism (CYP3A4) at 48 hours (AID 2283698)
# Outline: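 CYP3A4 induction read by qNPA chemiluminescence after 48 h, with fresh dosing solutions on consecutive days, in cultured human hepatocytes (two donors). Vehicle 0.2% DMSO as baseline; microscopy-based cytotoxicity annotated yes/no alongside data.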
# [3] = read-out: xenobiotic metabolism (CYP1A2), CYP1A2 (gene 1544); experiment: CLD_CYP1A2_48hr: CellzDirect (CLD) Gene Expression Assay for xenobiotic metabolism (CYP1A2) at 48 hours (AID 2283703)
# Outline: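 Cytotoxicity was flagged yes/no from morphology, while CYP1A2 transcript induction was detected by qNPA chemiluminescence after a 48-hour exposure. Human primary hepatocyte cultures from separate donors received fresh dosing solutions daily over two days, with 0.2% DMSO as vehicle and baseline.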
# [4] = read-out: xenobiotic metabolism (CYP1A1), CYP1A1 (gene 1543); experiment: CLD_CYP1A1_48hr: CellzDirect (CLD) Gene Expression Assay for xenobiotic metabolism (CYP1A1) at 48 hours (AID 2283705)
# Outline: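 CYP1A1 transcript measured by quantitative nuclease protection (chemiluminescent) 48 h after two daily treatments of human hepatocyte cultures, versus 0.2% DMSO. Morphology-based cytotoxicity flags accompany data; two donor preparations used.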
# [5] = read-out: ABC Transporter (ABCB1), ABCB1 (gene 5243); experiment: CLD_ABCB1_48hr: CellzDirect (CLD) Gene Expression Assay for ABC Transporter (ABCB1) at 48 hours (AID 2283695)
# Outline: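 ABCB1 mRNA was measured by quantitative nuclease protection assay (chemiluminescence) 48 h after dosing. Human hepatocyte cultures from two separate donors received fresh dosing solutions daily for two days, with 0.2% DMSO as vehicle. Positive-direction fit against DMSO.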
# [6] = read-out: ABC Transporter (ABCB11), ABCB11 (gene 8647); experiment: CLD_ABCB11_48hr: CellzDirect (CLD) Gene Expression Assay for ABC Transporter (ABCB11) at 48 hours (AID 2283697)
# Outline: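 Induction of ABCB11 mRNA relative to 0.2% DMSO, measured at 48 h by qNPA chemiluminescence. Cultured human hepatocytes (two donors) received fresh dosing solutions at several concentrations on two consecutive days.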
# [7] = read-out: Cytochrome P450 2C9 (Homo sapiens) (UniProt P11712); experiment: CLD_CYP2C9_48hr: CellzDirect (CLD) Gene Expression Assay for xenobiotic metabolism (CYP2C9) at 48 hours (AID 2283701; active = hit-call score of the fitted dose curve at least 0.9, where 1 is the maximum; inactive = score below 0.9)
# Outline: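 mRNA level measured by quantitative nuclease protection (S1 digestion, chemiluminescent detection) in lysates of human primary hepatocytes exposed 48 h with daily re-dosing. Induction fitted positively versus 0.2% DMSO; morphology-based cytotoxicity flagged yes/no.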
# [8] = read-out: Broad substrate specificity ATP-binding cassette transporter ABCG2 (Homo sapiens) (UniProt Q9UNQ0); experiment: CLD_ABCG2_48hr: CellzDirect (CLD) Gene Expression Assay for ABC Transporter (ABCG2) at 48 hours (AID 2283704);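 as to AC50: potency for induction of ABCG2 mRNA above the DMSO baseline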
# Outline: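 ABCG2 transcript measured at 48 h by quantitative nuclease protection (chemiluminescent) and fitted for increase relative to 0.2% DMSO. Hepatocyte cultures from separate donors got fresh compound daily over two days; morphology annotated cytotoxicity.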
# [9] = read-out: organic anion transporter (SLCO1B1), SLCO1B1 (gene 10599); experiment: CLD_SLCO1B1_48hr: CellzDirect (CLD) Gene Expression Assay for organic anion transporter (SLCO1B1) at 48 hours (AID 2283707)
# Outline: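 SLCO1B1 transcript quantified by qNPA with chemiluminescent readout after 48 h of once-daily chemical exposure. Cultured human primary hepatocytes came from two donors, with 0.2% DMSO vehicle; positive-direction fitting against DMSO, cytotoxicity flagged by morphology.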
# [10] = read-out: alkyl and aryl transferase (GSTA2), GSTA2 (gene 2939); experiment: CLD_GSTA2_48hr: CellzDirect (CLD) Gene Expression Assay for alkyl and aryl transferase (GSTA2) at 48 hours (AID 2283708);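 also: active means mRNA induction above DMSO vehicle baseline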
# Outline: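 GSTA2 mRNA quantified by qNPA chemiluminescence in human primary hepatocyte lysates after 48 h of daily fresh chemical dosing. Increases fitted against 0.2% DMSO vehicle baseline; cytotoxicity from morphology annotated yes/no.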
# [11] = read-out: glucuronosyltransferase (UGT1A1), UGT1A1 (gene 54658); experiment: CLD_UGT1A1_48hr: CellzDirect (CLD) Gene Expression Assay for glucuronosyltransferase (UGT1A1) at 48 hours (AID 2283709);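 also: actives increase expression relative to DMSO so potency refers to induction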
# Outline: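 Quantitative nuclease protection assay (chemiluminescent) for UGT1A1 mRNA at 48 h in human hepatocyte cultures from two donors, redosed daily with fresh solutions. Induction fitted relative to 0.2% DMSO; phase-contrast morphology annotated cytotoxicity.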
# [12] = read-out: sulfotransferase (SULT2A), SULT2A1 (gene 6822); experiment: CLD_SULT2A_48hr: CellzDirect (CLD) Gene Expression Assay for sulfotransferase (SULT2A) at 48 hours (AID 2283710);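 also: hits raise SULT2A1 transcript above the 0.2% DMSO vehicle baseline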
# Outline: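 SULT2A1 transcript measured by qNPA chemiluminescence in human primary hepatocyte cultures after 48 h, with fresh dosing solutions on two consecutive days; gain-of-signal fitting against 0.2% DMSO vehicle; cytotoxicity annotated from phase-contrast morphology.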
# [13] = read-out: alkyl and aryl transferase (GSTA2), GSTA2 (gene 2939); experiment: CLD_GSTA2_24hr: CellzDirect (CLD) Gene Expression Assay for alkyl and aryl transferase (GSTA2) at 24 hours (AID 2283693)
# Outline: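 GSTA2 transcript levels were quantified by quantitative nuclease protection assay in primary human hepatocytes 24 h after daily dosing with fresh solutions at multiple concentrations; 0.2% DMSO vehicle as baseline, cytotoxicity flagged morphologically.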
# [14] = read-out: Cytochrome P450 2B6 (Homo sapiens) (UniProt P20813); experiment: CLD_CYP2B6_48hr: CellzDirect (CLD) Gene Expression Assay for xenobiotic metabolism (CYP2B6) at 48 hours (AID 2283699);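 also: actives raise transcript level above DMSO so potency reflects induction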
# Outline: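 CYP2B6 transcript induction, read by quantitative nuclease protection (S1 digestion, chemiluminescent detection) 48 h after dosing, is fitted upward against 0.2% DMSO. Cultured human liver primary cells, two donor preparations, received fresh chemical daily over multiple concentrations.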
# [15] = read-out: Cytochrome P450 2C19 (Homo sapiens) (UniProt P33261); experiment: CLD_CYP2C19_48hr: CellzDirect (CLD) Gene Expression Assay for xenobiotic metabolism (CYP2C19) at 48 hours (AID 2283700);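 also: fitted upward so actives raise CYP2C19 mRNA above the 0.2% DMSO vehicle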
# Outline: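 CYP2C19 mRNA induction read by chemiluminescent quantitative nuclease protection assay after 48 h, with fresh compound added daily for two days to cultured human liver hepatocytes. Activity fitted upward against 0.2% DMSO vehicle.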
# [16] = CLD_ACTIN_48hr: CellzDirect (CLD) Gene Expression Assay for Baseline Control (Actin) at 48 hours (AID 2283702)
# Outline: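 Background-control actin mRNA read by qNPA chemiluminescence at 48 h. Human hepatocyte cultures from two donors received fresh multi-concentration chemical doses daily for two days; 0.2% DMSO served as vehicle baseline.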
# [17] = read-out: sulfotransferase (SULT2A), SULT2A1 (gene 6822); experiment: CLD_SULT2A_24hr: CellzDirect (CLD) Gene Expression Assay for sulfotransferase (SULT2A) at 24 hours (AID 2283694)
# Outline: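 mRNA is measured by qNPA: probe hybridisation, S1 nuclease digestion, chemiluminescence, in lysates from human primary hepatocytes harvested 24 h after daily dosing. Vehicle was 0.2% DMSO. Phase-contrast microscopy flagged cytotoxicity (yes/no).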
# [18] = read-out: Glyceraldehyde-3-phosphate dehydrogenase (Homo sapiens) (UniProt P04406); experiment: CLD_GAPDH_48hr: CellzDirect (CLD) Gene Expression Assay for Baseline Control (Glyceraldehyde 3-phosphate dehydrogenase) at 48 hours (AID 2283706);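 also: active means higher GAPDH mRNA than DMSO vehicle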
# Outline: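 GAPDH baseline-control readout: qNPA chemiluminescent mRNA quantitation in human liver primary cells 48 h after daily dosing on two consecutive days, vehicle 0.2% DMSO; gain of signal fitted against DMSO, cytotoxicity flagged by phase-contrast morphology.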
# Sequence of Cytochrome P450 3A4 (Homo sapiens) (P08684 whole entry, looked up): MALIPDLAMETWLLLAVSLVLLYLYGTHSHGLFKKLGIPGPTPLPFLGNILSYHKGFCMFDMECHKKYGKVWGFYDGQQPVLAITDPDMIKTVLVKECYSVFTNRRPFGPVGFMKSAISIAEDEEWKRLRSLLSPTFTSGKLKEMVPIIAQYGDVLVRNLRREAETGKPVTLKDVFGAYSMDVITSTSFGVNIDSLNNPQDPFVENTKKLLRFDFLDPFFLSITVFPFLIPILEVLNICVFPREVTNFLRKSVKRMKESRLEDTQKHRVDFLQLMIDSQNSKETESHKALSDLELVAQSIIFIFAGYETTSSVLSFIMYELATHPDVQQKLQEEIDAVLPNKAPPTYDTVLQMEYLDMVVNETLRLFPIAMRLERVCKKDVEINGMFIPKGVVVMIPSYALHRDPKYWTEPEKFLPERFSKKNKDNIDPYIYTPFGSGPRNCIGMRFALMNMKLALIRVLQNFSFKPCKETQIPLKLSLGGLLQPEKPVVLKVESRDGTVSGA
# Sequence of Cytochrome P450 2C19 (Homo sapiens) (P33261 whole entry, looked up): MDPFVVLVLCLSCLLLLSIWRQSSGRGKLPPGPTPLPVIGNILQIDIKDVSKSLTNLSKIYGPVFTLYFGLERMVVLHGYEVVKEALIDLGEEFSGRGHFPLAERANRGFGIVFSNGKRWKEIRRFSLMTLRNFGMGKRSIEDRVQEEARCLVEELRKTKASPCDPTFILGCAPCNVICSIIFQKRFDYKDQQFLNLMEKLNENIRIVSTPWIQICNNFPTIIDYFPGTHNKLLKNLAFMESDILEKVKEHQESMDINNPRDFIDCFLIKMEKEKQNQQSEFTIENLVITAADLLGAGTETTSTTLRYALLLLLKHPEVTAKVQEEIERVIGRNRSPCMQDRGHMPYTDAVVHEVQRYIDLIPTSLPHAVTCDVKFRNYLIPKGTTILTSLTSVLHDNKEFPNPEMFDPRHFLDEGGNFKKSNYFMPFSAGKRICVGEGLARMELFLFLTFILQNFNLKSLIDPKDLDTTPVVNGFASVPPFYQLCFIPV
# Sequence of Broad substrate specificity ATP-binding cassette transporter ABCG2 (Homo sapiens) (Q9UNQ0 whole entry, looked up): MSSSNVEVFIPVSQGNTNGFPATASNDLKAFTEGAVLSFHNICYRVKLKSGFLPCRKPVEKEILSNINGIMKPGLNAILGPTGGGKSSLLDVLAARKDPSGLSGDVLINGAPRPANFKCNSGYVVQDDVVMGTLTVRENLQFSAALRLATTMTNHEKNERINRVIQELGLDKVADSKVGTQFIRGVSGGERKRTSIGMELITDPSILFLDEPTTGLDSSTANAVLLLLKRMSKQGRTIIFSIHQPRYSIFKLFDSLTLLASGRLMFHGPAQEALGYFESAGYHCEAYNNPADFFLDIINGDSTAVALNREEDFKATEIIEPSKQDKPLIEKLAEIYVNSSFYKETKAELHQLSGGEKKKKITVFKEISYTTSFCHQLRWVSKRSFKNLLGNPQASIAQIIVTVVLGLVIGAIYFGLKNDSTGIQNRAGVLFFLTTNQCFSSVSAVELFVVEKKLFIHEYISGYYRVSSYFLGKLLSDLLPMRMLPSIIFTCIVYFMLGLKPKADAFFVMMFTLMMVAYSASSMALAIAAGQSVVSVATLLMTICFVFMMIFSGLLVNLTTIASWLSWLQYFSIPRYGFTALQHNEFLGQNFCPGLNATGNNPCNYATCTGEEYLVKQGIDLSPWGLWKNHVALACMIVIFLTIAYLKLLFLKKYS
# Sequence of Glyceraldehyde-3-phosphate dehydrogenase (Homo sapiens) (P04406 whole entry, looked up): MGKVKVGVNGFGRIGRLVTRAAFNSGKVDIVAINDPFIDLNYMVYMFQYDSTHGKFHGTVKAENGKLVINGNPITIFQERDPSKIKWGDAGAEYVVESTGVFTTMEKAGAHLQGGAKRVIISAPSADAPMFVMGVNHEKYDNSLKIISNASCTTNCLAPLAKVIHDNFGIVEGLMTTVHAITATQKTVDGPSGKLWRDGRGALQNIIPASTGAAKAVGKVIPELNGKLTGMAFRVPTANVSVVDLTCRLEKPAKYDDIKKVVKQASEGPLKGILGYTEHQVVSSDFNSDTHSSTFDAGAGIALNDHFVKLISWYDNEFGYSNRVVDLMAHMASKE
compound,measurement,setting,value
CC(C)NC(=O)N1CC(=O)N(c2cc(Cl)cc(Cl)c2)C1=O,outcome,[1],inactive
same,AC50,[2],13.5 µM (active)
same,AC50,[3],4.68 µM (active)
same,AC50,[4],12.3 µM (active)
OC(c1ccc(Cl)cc1)(c1ccc(Cl)cc1)C(Cl)(Cl)Cl,outcome,[5],inactive
same,outcome,[1],inactive
same,outcome,[6],inactive
same,AC50,[2],11 µM (active)
same,outcome,[7],inactive
same,outcome,[3],inactive
same,outcome,[8],inactive
same,AC50,[4],20 µM (active)
same,outcome,[9],inactive
same,outcome,[10],inactive
same,outcome,[11],inactive
same,outcome,[12],inactive
CCSC(=O)N1CCCCCC1,outcome,[13],inactive
same,outcome,[5],inactive
same,outcome,[1],inactive
same,AC50,[2],3.97 µM (active)
same,AC50,[14],0.378 µM (active)
same,outcome,[15],inactive
same,outcome,[16],inactive
same,outcome,[8],inactive
same,outcome,[4],inactive
same,outcome,[10],inactive
CC(C)(C)C(=O)C(Oc1ccc(Cl)cc1)n1cncn1 (centres undefined),outcome,[5],inactive
same,outcome,[1],inactive
same,AC50,[2],1.5 µM (active)
same,outcome,[15],inactive
same,AC50,[3],12.9 µM (active)
same,outcome,[8],inactive
same,AC50,[4],8.65 µM (active)
same,outcome,[10],inactive
same,outcome,[12],inactive
COP(=O)(OC)O/C(C)=C/C(=O)N(C)C,outcome,[13],inactive
same,outcome,[17],inactive
same,outcome,[5],inactive
same,outcome,[6],inactive
same,outcome,[2],inactive
same,outcome,[14],inactive
same,outcome,[15],inactive
same,outcome,[7],inactive
same,outcome,[3],inactive
same,outcome,[8],inactive
same,outcome,[18],inactive
same,outcome,[9],inactive
same,outcome,[10],inactive
same,outcome,[11],inactive
same,outcome,[12],inactive
COc1cc(OC)nc(NC(=O)NS(=O)(=O)c2ncccc2OCC(F)(F)F)n1,outcome,[5],inactive
same,outcome,[6],inactive
same,AC50,[2],20 µM (active)
same,outcome,[15],inactive
same,outcome,[7],inactive
same,outcome,[16],inactive
same,outcome,[3],inactive
same,outcome,[8],inactive
same,outcome,[4],inactive
same,outcome,[9],inactive
same,outcome,[12],inactive
COC(=O)c1c(C(F)F)nc(C(F)(F)F)c(C2=NCCS2)c1CC(C)C,outcome,[5],inactive
same,outcome,[1],inactive
same,AC50,[2],1.9 µM (active)
same,outcome,[15],inactive
same,outcome,[7],inactive
same,AC50,[3],1.66 µM (active)
same,outcome,[8],inactive
same,AC50,[4],8.66 µM (active)
same,AC50,[10],20 µM (active)
same,outcome,[11],inactive
same,AC50,[12],1.7 µM (active)
CCCCC(C#N)(Cn1cncn1)c1ccc(Cl)cc1 (centres undefined),outcome,[13],inactive
same,outcome,[5],inactive
same,outcome,[1],inactive
same,AC50,[2],20 µM (active)
same,outcome,[7],inactive
same,AC50,[3],11.7 µM (active)
same,outcome,[8],inactive
same,AC50,[4],35.1 µM (active)
same,outcome,[10],inactive
CC(C)Oc1cccc(NC(=O)c2ccccc2C(F)(F)F)c1,outcome,[1],inactive
same,AC50,[14],5.34 µM (active)
same,outcome,[15],inactive
same,outcome,[7],inactive
same,AC50,[3],7.17 µM (active)
same,AC50,[8],0.000858 µM (active)
same,AC50,[4],36.6 µM (active)
same,outcome,[12],inactive

# From PubChem BioAssay (EPA / NIEHS)
